This note sets out measurements from PubChem BioAssay (NCATS).

One assay relates to W2. The assay is described as follows: qHTS profiling for inhibitors of Plasmodium falciparum proliferation (AID 504749). Also: potency is read from the fitted curve at half-maximal effect. The following applies: P. falciparum in erythrocytes, SYBR Green DNA, 72 h; series mostly up to 28.7 µM. Put shortly: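 SYBR Green fluorescence of parasite DNA, read after lysis and overnight dark incubation, measured growth over 72 h in erythrocyte culture at 0.3% parasitemia and 2.5% hematocrit. Data normalised to DMSO and 0.29 uM artemisinin, with plate-drift correction.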

In assay [1] the test system is CRL-7250. Briefly: Cytotoxic Profiling of Annotated Libraries Using Quantitative High-Throughput Screening (AID 1296008). As to max response: % is scaled to controls: 0 for no effect and ±100 for the full control effect. The following applies: Five cell lines viability, CellTiter-Glo ATP luminescence, 48-72 h; max response: stronger effect = lower value. Put shortly: (§1)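 Cytotoxicity was measured as CellTiter-Glo ATP luminescence, read after 10 min at room temperature. Compound treatment of the cells lasted 48 or 72 hr at 37 degrees Celsius in a qHTS format.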
(In general: Cellular ATP, detected with luciferase, serves as a proxy for viable cell number.)

The test system of assay [2] is HaCat. Described as above. The following applies: Five cell lines viability, CellTiter-Glo ATP luminescence, 48-72 h; max response: stronger effect = lower value. In outline:
as §1

The next assay concerns KB-3-1. The assay is described as above. The following applies: Five cell lines viability, CellTiter-Glo ATP luminescence, 48-72 h; max response: stronger effect = lower value. In outline: as §1
For another assay, the system named is NIH3T3. Described as above. The following applies: Five cell lines viability, CellTiter-Glo ATP luminescence, 48-72 h; max response: stronger effect = lower value. In outline:
as §1

The next assay deals with MCC-13. The assay is described as follows: qHTS assay to identify novel small-molecules to repurpose for Merkel cell carcinoma treatment (AID 1296009). The following applies: MCC and control cell lines, CellTiter-Glo viability, 72 h; series mostly up to 46 µM. In outline:
(§2)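 Cell viability, measured as CellTiter-Glo luminescence, was normalized between DMSO and no-cell wells. The cells had been exposed to 8- or 11-point compound dilutions for 72 hr at 37 degree celsius.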

Assay [3] relates to CRL-7250. The assay is described as above. The following applies: MCC and control cell lines, CellTiter-Glo viability, 72 h; at 44.8 µM (top of the series) unless noted. In outline:
as §2

The test system of assay [4] is HACAT. Described as above. The following applies: MCC and control cell lines, CellTiter-Glo viability, 72 h; at 44.8 µM (top of the series) unless noted. Put shortly: as §2

Molecules are shown by their SMILES. Values joined by “and” are separate entries in the source; they are usually repeats but may differ in a detail not shown here. Identical values can stand only once. Inconclusive results are not listed. Unmarked numbers belong to inactive results. Active and inactive are the calls of the source. Calls follow the shape of the dose curve; as a rule, active = well fitted inhibition curve with a large enough effect; inconclusive = small, poorly fitted or top-dose-only effect; inactive = flat fitted curve, though single readings scatter.
Also: nearly all actives have a fitted effect of over 60% in size.

Regarding `C[C@]12CCC(=O)C=C1CC[C@@H]1[C@@H]2CC[C@]2(C)C(=O)CC[C@@H]12`, the Potency entry with W2 is “inactive”. Also, the max response is -5.91% in the assay with CRL-7250 [1], -13.1% with HaCat [2], -6.1% in the assay on KB-3-1 and -1.13% in the assay with NIH3T3. In the assay on MCC-13, the compound was called inactive. Consider `Nc1nc2ccc(OC(F)(F)F)cc2s1`, for which the result in the assay on CRL-7250 [3] was inactive. On the same count and under the same terms, in the case of `NS(=O)(=O)c1cc(C(=O)NN2C[C@H]3[C@H]4CCC(C4)[C@H]3C2)ccc1Cl` it was “inactive”; in that of `CCCCCCn1c(=O)c2c(ncn2C)n(C)c1=O`, “inactive”. `CN=C1CN(O)C(c2ccccc2)=c2cc(Cl)ccc2=N1`: the max response in the assay on KB-3-1 is -12.7% and 2.13%. For `COP(=S)(OC)SCN1C(=O)c2ccccc2C1=O`, the Potency entry in the assay with W2 is “inactive”. In addition, the compound was classed as inactive with HaCat [2], in the assay on HACAT [4] and in the assay with MCC-13. In addition, the max response with KB-3-1 was 6.87%. Consider `CC(C(=O)O)c1ccc2c(c1)[nH]c1ccc(Cl)cc12` (stereo not drawn), for which the compound was classed as inactive with CRL-7250 [3]. As to `CC(C)[C@H]1C(=O)N2CCC[C@H]2[C@]2(O)O[C@](NC(=O)[C@@H]3C[C@@H]4c5cccc6[nH]cc(c56)C[C@H]4N(C)C3)(C(C)C)C(=O)N12`, the max response in the assay on KB-3-1 is 22.9%.

`COC(=O)C(c1ccccc1)C1CCCCN1` (stereo not drawn): in the assay on W2, the Potency was 4.26 µM (active). In addition, in the assay on KB-3-1, the max response is 5.58%.

For `CCOc1nc2cccc(C(=O)O)c2n1Cc1ccc(-c2ccccc2-c2nn[nH]n2)cc1`, in the assay on CRL-7250 [3], the compound was classed as inactive. For `CN1C(=O)CC(=O)N(c2ccccc2)c2cc(Cl)ccc21`, the Potency result with W2 is “inactive”. Besides, in the assay with KB-3-1, the max response was 9.14%.

As for `Nc1ccn(C[C@@H](CO)OCP(=O)(O)O)c(=O)n1`, the max response in the assay with KB-3-1 is -9.56%.
